Results published in PubChem BioAssay (NCI).
Compounds without any hit were thinned out: in the full panel of roughly 79,000, 15% have a hit. Calls of active or inactive are those of the source. No stated cut-off is given here; in the data, active means growth inhibition above about 70%; inactive means the rest.

What was measured:
[1] = NCI Yeast Anticancer Drug Screen. Data for the rad50 strain (AID 155);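 further: 0% = growth of vehicle-only cultures of the same strain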; conditions: S. cerevisiae rad50 strain growth inhibition; at 50.0 µM; hits give high values
Procedure, shortened: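 Inhibition values express reduced yeast growth in compound-treated cultures relative to vehicle-treated controls.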

[2] = NCI Yeast Anticancer Drug Screen. Data for the mec2-1 strain (AID 157); conditions: S. cerevisiae mec2-1 strain, at 50.0 µM, hits give high values
Procedure, shortened: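 Each compound was tested on mec2-1 yeast, a strain altered in DNA damage repair or cell cycle control. Growth inhibition is reported relative to vehicle.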

[3] = NCI Yeast Anticancer Drug Screen. Data for the sgs1 mgt1 strain (AID 161);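 further: 0% = growth of cultures given vehicle only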; conditions: S. cerevisiae sgs1 mgt1 strain, at 50.0 µM, hits give high values
Procedure, shortened: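 Genetically altered yeast, compound exposure, growth inhibition relative to vehicle.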

[4] = NCI Yeast Anticancer Drug Screen. Data for the cln2 rad14 strain (AID 165);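 further: 0% = growth equal to vehicle treated cultures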; conditions: S. cerevisiae cln2 rad14 strain, at 50.0 µM, hits give high values
Procedure, shortened: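 Test compounds were added to cln2 rad14 yeast cultures; inhibition of growth was then determined by comparison with vehicle treatment.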

[5] = NCI Yeast Anticancer Drug Screen. Data for the bub3 strain (AID 167); conditions: S. cerevisiae bub3 mutant strain, at 50.0 µM, hits give high values
Procedure, shortened: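 Steps: expose the mutant yeast strain to compound; grow alongside vehicle-treated cultures; measure growth; express inhibition against the vehicle cultures.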

[6] = NCI Yeast Anticancer Drug Screen. Data for the mlh1 rad18 strain (AID 175); conditions: S. cerevisiae mlh1 rad18 strain growth inhibition; at 50.0 µM; hits give high values
Procedure, shortened: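 Inhibition values reflect reduced growth of mutant yeast versus vehicle-treated controls following compound exposure; the mutations affect DNA damage repair.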

Measured: growth inhibition

CCCC1(C(C)C)C(=O)NC(=S)NC1=O
inactive: [1] 10.7% | [2] -7.2% | [3] -1.9% | [4] 6.55% | [5] -10.6% | [6] -24.1%

COc1cc2c(c3oc4cccc(O)c4c(=O)c13)[C@@H]1C=CO[C@@H]1O2
inactive: [1] -11.6% | [2] -15.2% | [3] -7.05% | [4] 26.1% | [5] -8.7% | [6] -8.9%

Cc1ccc([NH-])cc1.Cc1ccc([NH-])cc1.[Cl][Pt+2][Cl]
inactive: [1] -31.7% | [2] -6.8% | [3] 3.95% | [4] -61.7% | [5] 3.55% | [6] -11.3%

O=C(Cc1nc2ccccc2c(=O)n1-c1c(Cl)cccc1Cl)c1ccncc1
inactive: [1] 2.45% | [2] 7.95% | [3] 7.1% | [4] -25.6% | [5] -2.95% | [6] 18.9%

CC(C)(C)C1COP(=O)(C(C)(C)C)OC1 (configuration not stated)
inactive: [1] -12.6% | [2] 6.1% | [3] -1.15% | [4] -38.6% | [5] 10.6% | [6] 16.2%

CN1CCNCC1
inactive: [1] 11.1% | [2] -6.55% | [3] -10.5% | [4] -18.4% | [5] 11.5% | [6] 5.75%

O=[N+]([O-])c1ccc(P(=O)(O)O)cc1
inactive: [1] -7.5% | [2] -27.7% | [3] 0.3% | [4] -22.4% | [5] 2.85% | [6] 10.4%

CCc1c2c(c(C)n1C)C(c1ccccc1)=NCC(=O)N2
inactive: [1] 8.1% | [2] 21.1% | [3] 21.7% | [4] -7.1% | [5] 13.4% | [6] 3%

N#CCCO
inactive: [1] -7.35% | [2] 5.05% | [3] 0.55% | [4] -6.9% | [5] -3.7% | [6] -6.2%

CCCC(=O)[O-].CCCC(=O)[O-].N.N.N.N.[Co+3].[O-][Cl+3]([O-])([O-])[O-]
inactive: [1] -5.15% | [2] -0.75% | [3] -48% | [4] 12.3% | [5] -5.1% | [6] -12.6%

CCN1CCOC(CC)(c2cc(Cl)cc(Cl)c2Cl)C1 (configuration not stated)
inactive: [1] 6.35% | [2] 20.4% | [3] 8.4% | [4] 13.2% | [5] 4.3% | [6] 20.4%

Cc1ccc(S(=O)(=O)OC2CN3CCC2CC3)cc1 (configuration not stated)
inactive: [1] 62.4% | [2] -2.95% | [3] 42.7% | [4] 26.8% | [5] 38.4% | [6] 51.5%

O=P1(N(CCCl)CCCl)NCCCO1 (configuration not stated)
inactive: [1] -8.1% | [2] -32.2% | [3] -6.1% | [4] 4.8% | [5] -15.2% | [6] -7.05%

COc1ccc(CC(N)c2ccc(OC)cc2)cc1 (configuration not stated)
inactive: [1] -50% | [2] 0.8% | [3] -40% | [4] -24.8% | [5] -11.3% | [6] -2.4%

NC(Cc1ccc(O)c(O)c1)c1ccccc1 (configuration not stated)
inactive: [1] -12.1% | [2] 4.2% | [3] -2.55% | [4] -25.8% | [5] -7.75% | [6] -22.6%

O=[C-]C(F)(F)F.[C-]#[O+].[C-]#[O+].[C-]#[O+].[Mo].[c-]1[c-][c-][cH-][c-]1
inactive: [1] 5.2% | [2] 13.3% | [3] 0.8% | [4] 25.9% | [5] 21.4% | [6] 7.05%

[Cl][Hg][Cl].c1ccc(N=P(c2ccccc2)(c2ccccc2)c2ccccc2)cc1
active: [1] 99.7% | [2] 99.8% | [3] 99.8% | [4] 99.5% | [5] 99.3% | [6] 99.6%

O=S(=O)(O)O.[Cr+3].[NH-]CC[NH-].[NH-]CC[NH-].[NH-]CC[NH-]
inactive: [1] -20.7% | [2] -20.1% | [3] 0.75% | [4] -36.5% | [5] 10% | [6] 7.25%

c1ccc(CCN2CCCCC2)nc1
inactive: [1] 2.55% | [2] -1.8% | [3] -0.15% | [4] -1.1% | [5] 13.3% | [6] -0.85%

CSP(N)(=O)OC(C)C (configuration not stated)
inactive: [1] -16.9% | [2] 11.8% | [3] -15.6% | [4] -23.6% | [5] -33.6% | [6] 15.8%

O=[N+]([O-])c1cccc(P(=O)(O)O)c1
inactive: [1] -7.3% | [2] 53.5% | [3] 3.35% | [4] 5.25% | [5] -4.5% | [6] 0.85%

COC(=O)CCP(CCC(=O)OC)c1ccccc1
inactive: [1] -3.9% | [2] -11% | [3] -7.15% | [4] -10.7% | [5] -4.85% | [6] 1.1%

C[N+]1(C)C2CCC1CC(OC(=O)C(CO)c1ccccc1)C2 (configuration not stated)
inactive: [1] 18.7% | [2] -21.6% | [3] -6% | [4] -28.4% | [5] -51.5% | [6] -5.95%

O=C1c2ccccc2C(=O)N1N1CC1c1ccccc1 (configuration not stated)
inactive: [1] -8.2% | [2] -36.1% | [3] 8.1% | [4] 18.2% | [5] 6.5% | [6] -1%

O=C(O)c1cc([N+](=O)[O-])cc([N+](=O)[O-])c1
inactive: [1] -3% | [2] 1.3% | [3] 2.75% | [4] -34.2% | [5] -30.9% | [6] 43.2%

O=C(Nc1cc(Cl)c(Cl)cc1Cl)C(=O)C1C(=O)NC(=S)NC1=O
inactive: [1] 0.35% | [2] -8.2% | [3] -9% | [4] 9.75% | [5] 12.9% | [6] -22.4%

CC(C)CC(C)(C)COP(=S)(OCC(C)(C)CC(C)C)OCC(C)(C)CC(C)C
inactive: [1] 13.6% | [2] -15% | [3] 0.8% | [4] -37% | [5] -8.75% | [6] 10.6%

COc1ccc(/C=C/C=C2C(=O)NC(=S)NC2=O)cc1
inactive: [1] 25.6% | [2] 4.55% | [3] 29.1% | [4] 11.2% | [5] 0.75% | [6] 25.2%

Cn1c(O)c(N=NC(N)=S)c(=O)n(C)c1=O
inactive: [1] 30.6% | [2] 20.4% | [3] 8.95% | [4] -20.4% | [5] -20.3% | [6] 14.6%

O=c1cc([N+](=O)[O-])n(O)cc1[N+](=O)[O-]
inactive: [1] 31.1% | [2] 12.6% | [3] 32.5% | [4] 21.2% | [5] -4.1% | [6] 44.5%

CCNC(=O)N1CC2CCC(C1)N2C
inactive: [1] -1.15% | [2] 7.85% | [3] 6.45% | [4] -39.1% | [5] -18.8% | [6] 8.45%

C1NCC2CNCC1O2
inactive: [1] 3.2% | [2] -12.4% | [3] -7.95% | [4] 6.35% | [5] 7.9% | [6] -3.15%

ClCCN(CCCl)c1ccc(C=Nc2ccccc2)cc1
inactive: [1] 34.5% | [2] 21.1% | [3] 59.6% | [4] 12.2% | [5] 2% | [6] 28.6%

O=P(Oc1ccccc1)(N1CCCC1)N1CCCC1
inactive: [1] 27.9% | [2] 18.4% | [3] 11.9% | [4] 18.1% | [5] 36.5% | [6] 8.15%

CCCCOP(=O)(OCCCC)SCl
inactive: [1] -9.4% | [2] 1.7% | [3] 3.2% | [4] 13.9% | [5] -11.1% | [6] 6%

C1C[N-]CC[N-]1.C1C[N-]CC[N-]1.N#CS.[Ni+2]
inactive: [1] 5.1% | [2] 5.65% | [3] 1.4% | [4] -11.9% | [5] 7.6% | [6] -5.4%

C[n+]1ccc(/C=C\c2ccc(N(CCCl)CCCl)cc2)c2ccccc21
inactive: [1] 4.8% | [2] 15.9% | [3] 4% | [4] 24.1% | [5] 15.4% | [6] 18.6%

CCOP(=S)(NCCCOC)OCC
inactive: [1] 0.25% | [2] 5.8% | [3] 12.3% | [4] -32.4% | [5] 22.6% | [6] 2.4%

CCCC(NC(=O)CCl)C(=O)O (configuration not stated)
inactive: [1] -13.1% | [2] -18.1% | [3] -11.4% | [4] -73.8% | [5] 0.65% | [6] -8.25%

O=C1NC(=O)C(=Cc2ccco2)C(=O)N1
inactive: [1] -4.4% | [2] -26.4% | [3] -7.85% | [4] 5.65% | [5] -31.6% | [6] -3.3%

COc1ccc(CCl)cc1CCl
inactive: [1] -24.2% | [2] -62.8% | [3] -7.25% | [4] 5.85% | [5] -26.4% | [6] -43.7%

CC(=O)Nc1ccc(Cl)cc1
inactive: [1] -20.4% | [2] -7.15% | [3] -18.1% | [4] 1.7% | [5] 9.45% | [6] -1.9%
